Source: PubChem
Bim-Bcl-B: inhibitors of Bim-Bcl-B binding, primary screen, biochemical, multiplexed, human Bcl-2 family; Bcl-2-like protein 10 (Homo sapiens), Q9HD36; bead-based flow cytometry, Bim peptide-Bcl-B binding; inhibition, % at 10 µM; 190,000 compounds, 0.073% hits; AID 951, 2007;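 further: 0% = tracer peptide without compound and 100% = reference inhibitor peptide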
Target sequence (Q9HD36 whole entry, looked up): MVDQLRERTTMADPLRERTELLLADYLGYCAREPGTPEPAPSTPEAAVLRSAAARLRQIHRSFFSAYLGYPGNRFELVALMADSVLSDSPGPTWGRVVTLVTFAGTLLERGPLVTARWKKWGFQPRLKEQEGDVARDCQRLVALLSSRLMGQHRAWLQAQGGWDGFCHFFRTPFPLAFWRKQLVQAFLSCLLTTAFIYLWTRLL
Bcl-xL primary: inhibitors of human Bcl-xL, primary screen, biochemical, fluorescence polarization, HTS | Bcl-2-like protein 1 (Homo sapiens), Q07817 | GST-Bcl-xL / FITC-Bim BH3 peptide fluorescence polarization | inhibition, % at 10.9 µM | 320,000 compounds, 0.7% hits;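 active means inhibition above the mean of all tested compounds plus 3 SD, cutoff set per campaign, cut at about 30% in these data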;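 further: 0% = DMSO wells and 100% = unlabeled Bim-BH3 peptide competitor; inhibitors lower millipolarization by displacing the labeled peptide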
Bim-Bfl-1: inhibitors of Bim binding to Bfl-1, primary screen, biochemical, multiplexed, bead-based flow cytometry. inhibition, % at 10 µM. Bim-Bfl-1 binding inhibition. 190,000 compounds, 0.12% hits. AID 1008, 2008. Bcl-2-related protein A1 (Homo sapiens), Q16548;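 further: 0% = wells without compound plus tracer and 100% = blocker peptide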
Target sequence (Q16548 whole entry, looked up): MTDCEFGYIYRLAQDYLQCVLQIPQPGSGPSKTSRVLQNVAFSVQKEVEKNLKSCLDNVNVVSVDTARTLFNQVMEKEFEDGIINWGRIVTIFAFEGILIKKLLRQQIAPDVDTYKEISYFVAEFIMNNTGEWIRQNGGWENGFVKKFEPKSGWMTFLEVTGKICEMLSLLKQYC
Bcl-2 Bim block: inhibitors of Bim-Bcl-2 binding, primary screen, biochemical, multiplexed, human Bcl-2 family. Apoptosis regulator Bcl-2 (Homo sapiens), P10415. Bead-based flow cytometry, Bim peptide-Bcl-2 binding. inhibition, % at 10 µM. 190,000 compounds, 0.06% hits. AID 950, 2007; in the data active means inhibition above about 40%;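 further: 0% = no compound wells with probe peptide and 100% = reference peptide inhibitor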
Target sequence (P10415 whole entry, looked up): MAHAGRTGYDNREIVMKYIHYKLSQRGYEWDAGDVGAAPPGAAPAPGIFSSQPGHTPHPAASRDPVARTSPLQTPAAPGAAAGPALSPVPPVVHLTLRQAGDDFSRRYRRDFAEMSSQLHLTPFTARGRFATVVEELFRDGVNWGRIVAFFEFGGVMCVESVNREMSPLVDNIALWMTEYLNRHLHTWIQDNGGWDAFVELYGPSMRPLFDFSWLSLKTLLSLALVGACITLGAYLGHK
Bcl-XL Bim block: inhibitors of Bim-Bcl-XL binding, primary screen, biochemical, multiplexed, bead flow cytometry, human Bcl-XL. Bim peptide-Bcl-XL binding, fluorescence. inhibition, % at 10 µM. 190,000 compounds, 0.04% hits. AID 1007, 2008
Bcl-W Bim block: inhibitors of Bim binding to Bcl-W, primary screen, biochemical, multiplexed, bead-based flow cytometry; Bcl-2-like protein 2 (Homo sapiens), Q92843; inhibition, % at 10 µM; Bim peptide-Bcl-W binding; AID 952, 2007; 190,000 compounds, 0.02% hits;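 further: 0% = bound tracer without compound and 100% = peptide blocker; higher means less fluorescent Bim peptide bound to Bcl-W beads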
An asterisk follows results filed as active; x = no result shown. Sampled rows, rich in hits. Any-hit rate of the full collection: about 0.81%. Unless noted, no stated cut-off is given here; in the data, active means inhibition above about 40%.

SMILES	Bim-Bcl-B	Bcl-xL primary	Bim-Bfl-1	Bcl-2 Bim block	Bcl-XL Bim block	Bcl-W Bim block
Cn1c(N)nc2nc(CCc3ccccc3)c(=O)[nH]c2c1=O	x	40*	x	x	x	x
C=CCn1cc(/C=C/c2cc[n+](C)cc2)c2ccccc21	x	46*	x	x	x	x
CCCCCC1=CCC/C1=N\NC(=O)c1ccc2c(c1)OCO2	-5	0	-4	0	-2	-4
O=c1oc2c(O)c(O)cc3c(=O)oc4c(O)c(O)cc1c4c23	3	74*	17	15	9	16
COC(=O)CCC(=O)OC1(C)C(=O)C2=CN(CCc3ccccn3)C(c3ccc(OC)cc3)=CC2=C(Br)C1=O (configuration not stated)	x	36*	x	x	x	x
COc1cccc(F)c1C(=O)NC(=O)Nc1ccc2nc(C)oc2c1	x	119*	x	x	x	x
CCn1cc(/C=C/c2cc[n+](C)cc2)c2ccccc21	x	41*	x	x	x	x
O=C(CCc1nc2ccccc2c(=O)[nH]1)NCC(=O)Nc1ccc(F)c(F)c1	x	8	x	x	x	x
OCCC1CN(Cc2ccc(Oc3ncccn3)cc2)CCN1C1CCCC1 (configuration not stated)	-6	6	-5	-4	-5	-1
O=C1C(Cl)=C(N2CCCCC2)C(=O)C(Cl)=C1c1cnc(N2CCCCC2)s1	52*	x	91*	69*	49*	85*
O=C(O)c1ccc2c(c1)C(=O)/C(=C/c1ccccc1)C2=O	4	77*	18	7	-3	2
CS(=O)(=O)n1nc(-c2ccc(Cl)cc2)nc1N	2	0	0	3	1	4
O=C1c2ccccc2-c2c1cccc2C(=O)N1CCN(C(=O)c2ccco2)CC1	-7	8	-11	-4	-6	0
Clc1ccc(/C=N/c2c(-c3ccco3)nc3ccccn23)cc1	0	39*	9	3	0	9
COc1cccc(C(=O)NCc2ccc3c(c2)cc(C)n3C)c1	-8	12	-1	-2	-4	-3
O=C(N/N=C1/C(=O)c2cccc3cccc1c23)c1ccc(Cl)cc1	-2	57*	-3	-4	-8	-4
CCCSc1nc2sc3c(c2c(=O)[nH]1)CCN(Cc1ccccc1)C3	3	19	0	0	-2	0
COCCNC(=O)NC(=O)CN1CCCc2ccccc21	3	51*	6	4	-1	-1
Cc1cccn2c(=O)c3cc(C(=O)NCCc4ccccc4)c(=N)n(Cc4ccco4)c3nc12	x	9	x	x	x	x
COc1ccc(C(CNC(=O)c2ccc(NS(=O)(=O)c3ccc(F)c(C)c3)cc2)N2CCOCC2)cc1 (configuration not stated)	x	5	x	x	x	x
Cc1ccc(-c2cc(C(=O)Nc3c(C)n(C)n(-c4ccccc4)c3=O)[nH]n2)c(O)c1C	x	3	x	x	x	x
CCOC(=O)c1c(C)[nH]c(C2=NNC(=Nc3ccc(OCC)cc3)SC2)c1C	-9	77*	0	0	-10	-4
Cn1cccc1-c1cc(C(=O)N/N=C/c2cccc(O)c2)[nH]n1	1	2	-3	0	2	0
CCCCn1c(-c2ccc(Cl)c(Cl)c2)nc2cc3[nH]c(=O)c(C(C)C)nc3cc21	x	21	x	x	x	x
O=c1cc(CSc2nnc(Nc3ccccc3F)s2)nc2sccn12	-5	-2	0	1	1	0
SMILES	Bim-Bcl-B	Bcl-xL primary	Bim-Bfl-1	Bcl-2 Bim block	Bcl-XL Bim block	Bcl-W Bim block
O=C(CSC1=Nc2ccccc2C2=NC(CC(=O)NC3CCCCC3)C(=O)N12)NCc1ccco1 (configuration not stated)	-5	61*	-7	0	0	2
COc1cc(NC(C)C(=O)N2CC(C)OC(C)C2)cc(OC)c1 (configuration not stated)	3	72*	6	8	4	1
CCOCCCNC(=O)CN1C(=O)c2ccccc2Sc2ncccc21	x	5	x	x	x	x
CCCCC1=CC2=C(c3ccco3)C(=O)C(C)(OC(=O)c3ccc(OC)cc3)C(=O)C2=CN1C1CCCCC1 (configuration not stated)	x	46*	x	x	x	x
Cc1ccc2[nH]c(C(=O)N/N=C/c3ccccc3O)c(C)c2c1	x	1	x	x	x	x
COc1ccc(S(=O)(=O)NCc2ccc3c(c2)cc(C)n3C)cc1	-2	13	-3	-2	-1	2
COC(=O)c1cc(OC)c(OC)cc1NC(=O)Nc1cccc(C(C)=O)c1	77*	5	62*	85*	10	3
CC(C)c1ccc(/C=C(\NC(=O)c2ccccc2)C(=O)NCCN2CCOCC2)cc1	x	7	x	x	x	x
CCOC(=O)CNc1c(-c2ccccc2)nc2ccc(Cl)cn12	-5	2	-7	-4	0	0
CC1(OC(=O)C2CCCC2)C(=O)C=C2C=C(c3ccsc3)OC=C2C1=O (configuration not stated)	x	15	x	x	x	x
COc1ccc(-c2cc(=O)c(C(=O)c3ccc(C)cc3)n[nH]2)cc1	-19	4	-7	-6	-12	-8
O=C(CCC1N=C2c3ccccc3N=C(SCc3ccccc3Cl)N2C1=O)NCc1ccco1 (configuration not stated)	0	3	8	0	-1	0
C[C@H](O)C(=O)C1=Nc2c(nc(N)[nH]c2=O)NC1	x	14	x	x	x	x
Cc1onc(-c2c(Cl)cccc2Cl)c1COC(=O)c1ccc(Cl)cc1[N+](=O)[O-]	x	4	x	x	x	x
O=C(COc1ccc(Br)cc1CNC1CCCCC1)NCCc1ccccc1	67*	2	54*	78*	1	-7
O=C1c2cccc3c(N4CCCCC4)ccc(c23)C(=O)N1c1ccccc1O	-16	35*	-6	0	-5	-6
O=C(O)C1Nc2c(O)cccc2C2C=CCC12 (configuration not stated)	0	62*	14	11	-8	2
CC(C)C(=O)Nc1cc2c3c(c1)CCC(=O)N3CCC2	x	5	x	x	x	x
COc1ccc(CCNc2nc3ccccc3n3nnnc23)cc1OC	-4	54*	-9	-3	-1	2
C=CCOc1nc2c(c(=O)n(C)c(=O)n2C)n1C	-3	36*	-10	-6	9	2
CC(C)(C)c1cc[n+](-c2nc([O-])sc2C=O)cc1	-8	19	-5	-4	-8	-5
Cn1cnnc1SCC(=O)Nc1ccc(S(N)(=O)=O)cc1	x	5	x	x	x	x
COc1ccc(OC)c(-c2c3cc(O)c(=O)cc-3oc3cc(O)c(O)cc23)c1	-226	111*	-6	-120	-109	-37
COC(=O)c1cc2c(C)c(C)c3ccccn3c-2c1C(=O)OC	3	112*	-7	-6	-6	6
CCCN1CCN(CCCNC(=O)c2ccc(CS(=O)c3ccccc3C)o2)CC1 (configuration not stated)	x	8	x	x	x	x
COc1ccc(O)c(CNc2ccccc2F)c1	0	7	0	1	-1	-1
CNC(=O)c1c(N)sc2c1CCCCC2	-33	56*	21	3	-6	-5
CN(C)c1ccc(/C=C/C=C2/SC(=S)N(c3ccccc3)C2=O)cc1	-35	36*	20	30	17	8
Cc1ccc(NC(=O)C(=O)Nc2ccc(C)cn2)nc1	-5	7	-3	-4	-4	-2
